Assay outcomes: PubChem, National Center for Advancing Translational Sciences (NCATS)
D2 PAM-1: positive allosteric modulators of human D2 dopamine receptor; HEK293 T-REx D2, calcium flux, EC20 dopamine potentiation; AID 485347; P14416; hit rate 0.34% among 340,000; potentiation, % at 10 µM;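 active = potentiation over 3 SD above the plate norm, cut at about 30% in these data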
Target sequence (P14416 whole entry, looked up): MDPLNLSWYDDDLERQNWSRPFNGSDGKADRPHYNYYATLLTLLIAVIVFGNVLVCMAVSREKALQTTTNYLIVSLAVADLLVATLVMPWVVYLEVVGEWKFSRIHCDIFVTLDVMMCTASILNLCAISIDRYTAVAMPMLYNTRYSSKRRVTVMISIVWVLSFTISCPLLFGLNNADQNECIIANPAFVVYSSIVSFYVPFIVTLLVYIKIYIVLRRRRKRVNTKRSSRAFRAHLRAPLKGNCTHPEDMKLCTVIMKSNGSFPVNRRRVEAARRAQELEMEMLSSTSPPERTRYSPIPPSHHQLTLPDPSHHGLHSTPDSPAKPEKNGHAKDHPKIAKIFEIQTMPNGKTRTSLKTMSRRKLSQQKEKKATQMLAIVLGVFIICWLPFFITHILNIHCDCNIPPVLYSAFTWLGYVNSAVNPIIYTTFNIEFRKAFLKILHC
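Potentiation of an EC20 dopamine calcium response is measured in a force-coupled, tetracycline-inducible Hek293 Trex D2 line. Compound-only kinetic reads over 180 s flag agonists before dopamine addition.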
D2 ag-1: human D2 receptor agonism in beta-arrestin assay | DiscoveRx PathHunter D2 beta-arrestin, luminescence, 90 min; 100% = 57 uM dopamine signal | activation, % (test concentration not listed) | hit rate 0.084% among 360,000 | AID 624465; in the data active = activation above about 40%; inconclusive = between about 15% and that limit
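Agonist mode: compounds alone added to overnight-plated D2 PathHunter cells for 90 min at 37 C, with 57 uM final dopamine (EC100) defining full response. Beta-arrestin recruitment detected by chemiluminescent reagent, read after 1 h at ambient temperature.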
D2 ag-2: agonists of human D2 dopamine receptor; P14416; HEK293 T-REx D2 cells, calcium flux agonist mode; activation, % at 2 µM; hit rate 0.53% among 340,000;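 active = activation over 3 SD above normal in the single-dose calcium agonist read, cut at about 30% in these data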
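HEK293 Trex D2 cells, tetracycline-induced, o/n 30 C 5% CO2; no-wash Ca dye, RT 30–90 min; 10-cycle baseline, 23 nl cpd added, kinetic Ca read 180 s; agonist hits = positive Ca response.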
D2 PAM-2: potentiates the human D2 dopamine receptor allosterically | P14416 | DiscoveRx D2 beta-arrestin cells, luminescence, 90 min; 100% = 57 uM dopamine signal | potentiation, % (no concentration beside the values) | hit rate 0.23% among 360,000 | AID 624464; in the data active = potentiation above about 50%; inconclusive = mostly about 30% to 49%
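PathHunter beta-arrestin assay in DiscoveRx D2 cells. Compounds were added with an EC20 of dopamine (50 nM final) for 90 min at 37 deg C. Luminescence was read 1 h after detection reagent, with 57 uM dopamine as the EC100 control.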
D2 antagonist: D2 dopamine receptor (human) antagonism. P14416. HEK293 TREx D2 cells, calcium flux, dopamine EC80. inhibition, % at 10 µM. hit rate 2% among 340,000; in the data active = inhibition above about 30%; inactive = below that, where a call was filed
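Read-out: kinetic calcium fluorescence (1 cycle/s) in inducible HEK293 T-REx D2 cells after an EC80 dopamine addition that followed 180 s compound preincubation. Loss of the dopamine response indicates antagonism.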
Each line names hits and unclear results; the compound was inactive in the other large screens; ! = not active in a repeat. Only some compounds are listed: those with a hit (about 2.4% of all), similar ones and a draw of the others.

CS(=O)(=O)c1ccc(C(=O)OC2CCOC2=O)cc1[N+](=O)[O-] (configuration not stated)	none
COc1cccc(-c2cnc3c(NC(C)=O)cc(-c4ccc(C(=O)N5CCOCC5)cc4)cn23)c1	none (no result: D2 PAM-1, D2 ag-2, D2 antagonist)
COC(=O)C1C(c2ccccc2)C(C(=O)N2CCN(C)CC2)C1c1ccccc1 (configuration not stated)	D2 antagonist 33
COc1ccccc1C1CCN(Cc2ccc(Cl)cc2Cl)CC1	none
O=C1[C@@H](Oc2ccccc2)[C@@H](c2cccnc2)N1c1ccccc1	none (no result: D2 PAM-1, D2 ag-2, D2 PAM-2, D2 antagonist)
COc1ccc(C(CNC(=O)c2ccc3c(c2)OCCO3)N(C)C)cc1 (configuration not stated)	D2 antagonist 45 (no result: D2 PAM-1)
O=C(COC(=O)c1ccc([N+](=O)[O-])o1)NC1CCS(=O)(=O)C1 (configuration not stated)	D2 PAM-2 inconclusive, D2 antagonist 33.4
CC1Cc2ccccc2N1C(=O)CN1CCN(Cc2ccccc2)CC1 (configuration not stated)	D2 antagonist 41.0
CC1NC(=O)c2cccnc2-n2c1nc1cc(F)c(F)cc1c2=O (configuration not stated)	none (no result: D2 PAM-1, D2 ag-2, D2 antagonist)
O=C(COC(=O)c1ccccc1SCC(=O)N1CCCC1)Nc1ccccc1C(F)(F)F	D2 antagonist 31.1
CCCc1nnc(-c2cc(OC)c(OC)c(OC)c2)o1	D2 antagonist 30
CN(C)S(=O)(=O)c1cccc(C(=O)Nc2ccc(Cl)cn2)c1	D2 antagonist 37
CCCCC1CC2=C(C(=O)OC(C)(C)O2)C(c2ccc3ccccc3c2)O1 (configuration not stated)	none (no result: D2 PAM-1, D2 ag-2, D2 antagonist)
O=C(COC(=O)CNC(=O)c1ccccc1)Nc1ccc(F)c([N+](=O)[O-])c1	D2 antagonist 34.4
CCC(C)N1CC23C=CC(O2)C(C(=O)OC)C3C1=O (configuration not stated)	D2 antagonist 31
CCOC(=O)N1CCN(C(=O)C(=O)Nc2sc3c(c2C(N)=O)CC(C)(C)OC3)CC1	D2 antagonist 33
Nc1nc(CN2CCCCCC2)nc(Nc2ccccc2)n1	none
Cc1ccc2[nH]c3nc(N/N=C/c4cccc(O)c4)nnc3c2c1	D2 antagonist 36.7
Cc1ccc2c(c1)C(=O)OC(C(=O)Nc1ccccc1C(=O)O)C2 (configuration not stated)	none (no result: D2 ag-1, D2 PAM-2, D2 antagonist)
O=C(Nc1ccc(N2CCOCC2)c(Cl)c1)c1ccc2c(c1)OCCO2	D2 antagonist 31
FC(F)(F)c1cccc(N2CCN(Cc3cccnc3)CC2)c1	D2 antagonist 75.8
O=C(CC1NCCc2ccccc21)Nc1ccccc1 (configuration not stated)	none
Cc1ccc(CC(=O)NCc2ccc(Cl)cc2)cc1	D2 antagonist 52.6
COc1ccccc1/C=C/CN1CCCC(CO)(CCc2ccccc2)C1 (configuration not stated)	D2 antagonist 71
CN1/C(=C\C(=O)c2cncc(Br)c2)C(C)(C)c2ccccc21	none
CN(C)c1nc(Oc2ccc(=O)[nH]n2)nc(N2CCCCC2)n1	D2 antagonist 31
Cc1ccc(/C=C2\CCC3=C2OC(N)=C(C#N)C3c2ccc(C)cc2)cc1 (configuration not stated)	D2 ag-2 72.3
Cc1ccccc1NC(=O)Cc1nc(COC(=O)CSc2ccc(F)cc2)cs1	none (no result: D2 PAM-1, D2 ag-2, D2 antagonist)
Oc1ccc(C(=S)N2CCN(Cc3ccccc3)CC2)cc1	none
COc1ccc(C(=O)NCc2cn3ccsc3n2)cc1OC	D2 PAM-1 33.1
CCn1c(/C=C/N(C(C)=O)c2ccccc2)[n+](CC)c2ccc(Cl)cc21	none
COc1ccc(NC(=O)C2CCCN(S(=O)(=O)c3ccc(F)cc3)C2)cc1 (configuration not stated)	none (no result: D2 ag-1, D2 PAM-2, D2 antagonist)
CCN(CC)C(=O)CN1C(=O)COc2ccc(S(=O)(=O)N3CCOCC3)cc21	none (no result: D2 ag-1, D2 PAM-2, D2 antagonist)
Cc1ccc(NC(=O)c2ncn(CCCN3CCN(c4ccccn4)CC3)n2)cc1C	none (no result: D2 PAM-1, D2 ag-2, D2 antagonist)
COc1ccc(OC)c(CCNC(=O)Cn2ccc3cc(S(=O)(=O)N4CCCC4)ccc32)c1	none
COc1ccc(-c2csc(C3=C(O)CN(Cc4ccc(Cl)cc4)C3=N)n2)cc1OC	D2 antagonist 74
Cc1c(C)c2cc(Cl)c(O)c(CN(C)C)c2oc1=O	D2 antagonist 35
Fc1ccccc1N1CCN(CCCc2ccccc2)CC1	D2 antagonist 74
Cc1ccc([N+](=O)[O-])c(OCCN2CCc3ccccc3C2)c1	D2 antagonist 88.0
O=C1C2C(C(=O)N1CCN1CCN(Cc3ccc([N+](=O)[O-])cc3)CC1)[C@H]1C=C[C@@H]2C1 (some centres not stated)	none
CCN(CC)CCNC(=O)c1ccc(NC(C)=O)cc1	none
CCN(CC)c1ccc2cc(C(=O)NCc3ccc(F)cc3)c(=N)oc2c1	D2 ag-2 46 (no result: D2 ag-1, D2 PAM-2)
COc1ccc(NC(=O)c2ccc(-c3ccccc3C(F)(F)F)o2)cc1	D2 antagonist 49.3
CCOC(=O)C1(CCOc2ccccc2)CCN(Cc2cnc(C)s2)CC1	none
O=[N+]([O-])c1cccc(-c2ccc(C(=S)N3CCOCC3)o2)c1	D2 antagonist 61
OC1OC[C@@H](O)[C@H](O)[C@H]1O (some centres not stated)	none (no result: D2 ag-1, D2 PAM-2)
CCCCCNC(=O)c1cc2c(=O)n3ccccc3nc2n1C	none (no result: D2 ag-1, D2 PAM-2, D2 antagonist)
COc1ccc(C(=O)N[C@H](C(=O)Nc2cccc(S(=O)(=O)N3CCOCC3)c2)C(C)C)cc1	none (no result: D2 PAM-1, D2 ag-2, D2 antagonist)
CCOc1ccc(NC(=O)CCn2c(=O)[nH]c3ccsc3c2=O)cc1	D2 PAM-1 36
COC(=O)c1cc2c(ccn2-c2ccc(F)cc2)n1CC(C)C	none
O=C(c1ccc(C(F)(F)F)cc1)C1CCCN(Cc2cccn2-c2ncccn2)C1 (configuration not stated)	none
CC(Oc1ccc2ccc(=O)oc2c1)C(=O)NC(Cc1c[nH]c2ccc(O)cc12)C(=O)O (configuration not stated)	D2 antagonist 43.8
COCCSc1nnc(NC(=O)c2ccc([N+](=O)[O-])cc2)s1	none (no result: D2 ag-2, D2 antagonist)
Cc1cccc(C(=O)NCC(=O)OC(C)C(=O)Nc2ccc(Cl)cn2)c1 (configuration not stated)	D2 antagonist 37
COc1cc(OC)c(NC(=O)CCS(=O)(=O)c2ccc3c(c2)oc(=O)n3C)cc1Cl	none (no result: D2 ag-1, D2 PAM-2, D2 antagonist)
Cc1ccc(NC(=O)[C@H](NC(=O)[C@@H]2Cc3ccccc3CN2)c2ccccc2)cc1	none
Cc1cc(C)n(-c2nc3ccccc3n3nnnc23)n1	D2 PAM-1 32.8
CCOc1ccc2ccccc2c1/C=N\NC(=O)OC	none
Cc1ccccc1OCCN1C(=O)C(=O)c2cccc(C)c21	none
O=C(COC(=O)c1ccc2[nH]c3c(c2c1)CCCC3)Nc1ccccc1Cl	none
O=C(Nc1nccs1)C1CCCN(S(=O)(=O)c2cccc3cccnc23)C1 (configuration not stated)	D2 antagonist 39
Cc1ccc(CNc2ccc(O)cc2)cc1	D2 ag-1 inconclusive, D2 PAM-2 70 (no result: D2 PAM-1)
